# Results reported in PubChem BioAssay AID1117361 (Southern Research Institute, 2015).
# In all, about 3,600 compounds went through this assay and about 900 (25%) were called active. No rule for the calls is given here. A selection follows. Measured potencies and affinities stand elsewhere.
# Biological target: Protein Tat (Human immunodeficiency virus type 1 group M subtype B (isolate HXB2)) (UniProt P04608)
# Assay: HIV-1 Tat–TAR interaction blockers – biochemical, fluorescence polarization, FAM-labeled TAR RNA, counter-screen for Vif-APOBEC3G degradation inhibitor project, dose response (AID 1117361)
# Conditions: Tat-TAR RNA binding; series mostly up to 100 µM
row,SMILES,outcome
1,CCOC(=O)c1ccc(N2C(=O)c3n[nH]c(C)c3C2c2ccc(OC)cc2OC)cc1 (stereo unspecified),inactive
2,CCC1SC2=NC(C)=C(C(=O)OC)C(c3ccc(C(=O)OC)cc3)N2C1=O (stereo unspecified),inactive
3,CC1=NN(C(=O)c2csc(C)c2)C(O)(C(F)(F)F)C1 (stereo unspecified),inactive
4,CCCC(=O)Nc1cccc(-c2nc3ccccc3o2)c1,inactive
5,Brc1ccccc1Cn1c(-c2cncs2)nc2ccccc21,inactive
6,O=C(CNS(=O)(=O)c1ccc2ccccc2c1)Nc1ccc(F)c(F)c1F,inactive
7,CC(C)(C)CN1CCNC(=O)C1CC(=O)NCCc1ccccc1C(F)(F)F (stereo unspecified),inactive
8,COc1cccc(CN2CCNC(=O)C2CC(=O)NCCn2nc(C)cc2C)c1OC (stereo unspecified),inactive
9,O=C(CSc1ccccc1)N1CCN(c2ccccc2)CC1,inactive
10,Cc1nc2nc(C)c(CCC(=O)N3CCN(c4ccccc4)CC3)c(C)n2n1,inactive
11,C(=N\Nc1nncn1/N=C/c1ccco1)/c1ccco1,inactive
12,Cc1nc2scc(-c3ccccc3)c2c(=O)n1/N=C/c1ccco1,inactive
13,COc1cccc(/C=N/n2c(-c3cc(C)[nH]n3)n[nH]c2=S)c1,inactive
14,Cn1ccnc1SCC(=O)c1ccc(Br)cc1,inactive
15,CCO[C@H]1OC(C(=O)NCc2ccccc2)=C[C@@H](c2coc3ccccc3c2=O)[C@@H]1CCCO,inactive
16,C/C(N)=C(/C#N)C(=O)COC(=O)CCSc1ccccc1,inactive
17,CCN(CC)Cc1cc(Nc2c3ccccc3nc3c4ccccc4n(C)c23)cc(CN(CC)CC)c1O,inactive
18,Clc1ccc(-n2ncc3c(NCc4ccccn4)ncnc32)cc1,inactive
19,COc1ccccc1C(C#N)N1N=C(C)CC1(C)C (stereo unspecified),inactive
20,CSc1nc2ccc3nc(NC(=O)c4ccccc4)sc3c2s1,inactive
21,CCOc1ccc(C(=O)NC(=S)Nc2ccc(N3CCC(C)CC3)cc2)cc1[N+](=O)[O-],inactive
22,CCCCN(C(=O)c1ccccc1OCc1ccc(F)cc1)c1c(N)n(CC(C)C)c(=O)[nH]c1=O,inactive
23,CC(C)c1ccc(SCc2noc(C(=O)NCC3CCCO3)c2C(=O)O)cc1 (stereo unspecified),inactive

row,SMILES,outcome
1,CCN1C(=O)/C(=C/N2CC(C)CC(C)C2)SC1=S (stereo unspecified),inactive
2,Cc1ccccc1N1C(=O)C2ON(c3ccccc3)C(c3cccnc3)C2C1=O (stereo unspecified),inactive
3,CC1=CCC(/C=N\Nc2nnc3c(n2)[nH]c2ccccc23)CC1 (stereo unspecified),inactive
4,CCOC(=O)c1nc2sc(C)c(C)c2c(=O)[nH]1,inactive
5,CCN1C(=O)c2ccccc2S(=O)c2ccc(C(=O)N3CCCC3)cc21 (stereo unspecified),inactive
6,Cc1cccc(N2CCN(CC(=O)NCC3CCCCC3)CC2)c1C,inactive
7,Nc1nc(-c2ccc(F)cc2)cc(C(F)(F)F)n1,inactive
8,O=C(CN1C(=O)c2ccccc2C1=O)OC(C(=O)c1ccc(Cl)cc1)c1ccccc1 (stereo unspecified),inactive
9,COc1ccc(NC(=O)c2ccccc2NC(=O)CSc2ccc(Cl)cc2)cc1,inactive
10,Cc1cc(NC(=O)c2ccccc2F)n(-c2nc3ccccc3[nH]2)n1,inactive
11,CC(C)(C)NC(=O)NC(=O)COc1ccccc1C#N,inactive
12,CC1CN(C(=O)N[C@@H](Cc2ccccc2)C(=O)O)CC(C)O1 (stereo partly specified),inactive
13,Cc1ccc(CC(NC(=O)c2ccccc2)C(=O)NC(C)C(=O)O)cc1 (stereo unspecified),inactive
14,O=C(CSc1nc2ccccc2c(=O)n1NC(=O)Cc1ccccc1)NCc1ccccc1,inactive
15,C=C(Br)Cn1c(CC)nc2ccccc21,inactive
16,COC(=O)Cc1cc(=O)n2[nH]c(C)cc2n1,inactive
17,CCOC(=O)Cc1csc(N/N=C\c2cccc(Br)c2)n1,inactive
18,CC(=O)N1CCc2cc(S(=O)(=O)NCCC(=O)Nc3cc(C)cc(C)c3)ccc21,inactive
19,Oc1ccccc1-c1cc(C(F)(F)C(F)F)[nH]n1,inactive
20,OC(CN1CCN(c2ccccc2)CC1)c1ccc2c(c1)CCN2 (stereo unspecified),inactive
21,CCc1ccc(-c2nc(SCC(=O)c3c(N)n(C4CC4)c(=O)[nH]c3=O)n[nH]2)cc1,inactive
22,O=C(COC(=O)Cc1ccc(Cl)cc1)NCc1ccco1,inactive
23,COc1ccc(CC(=O)OCC(=O)NCc2ccco2)cc1OC,inactive

row,SMILES,outcome
1,COc1cc(C(=O)Nc2ccc(N3CCCS3(=O)=O)cc2)c([N+](=O)[O-])cc1OC,inactive
2,Cc1cc(O)c(-c2n[nH]c3c2C(c2cccc(O)c2)N(Cc2cccnc2)C3=O)cc1Cl (stereo unspecified),inactive
3,CCCn1c2ccccc2c2nnc(SC(CC)C(=O)Nc3sc4c(c3C#N)CCCC4)nc21 (stereo unspecified),inactive
4,N#Cc1c(NC(=O)CSc2nnnn2C2CCCCC2)sc2c1CCCC2,inactive
5,CCCC(C)NC(=O)CSCc1ccc(OC)cc1 (stereo unspecified),inactive
6,CCNc1nc(NCC)nc(OCCNS(=O)(=O)c2cc(C)ccc2C)n1,inactive
7,COc1ccccc1C=NC(CO)C(O)c1ccc([N+](=O)[O-])cc1 (stereo unspecified),inactive
8,Cc1c(NC(=O)NCCN2C(=O)C3C4C=CC(C4)C3C2=O)c(=O)n(-c2ccccc2)n1C (stereo unspecified),inactive
9,O=C(NCN1C(=O)C2C3C=CC(C3)C2C1=O)OC1CCCCC1 (stereo unspecified),inactive
10,C=CCc1c(C)nc2c(C(=O)O)cnn2c1C,inactive
11,Cc1ccccc1-c1nc(CN2CCC(C(=O)N3CCN(c4ccccn4)CC3)CC2)c(C)o1,inactive
12,COc1ccc(-c2cc(-c3ccccc3)c(C#N)c(S(C)=O)n2)cc1 (stereo unspecified),inactive
13,Cc1cccc(C)c1NC(=O)c1ccc(-n2cnnn2)cc1,inactive
14,COc1ccc(C2=NOC(C(=O)NCc3cccs3)C2)cc1OC (stereo unspecified),inactive
15,Cc1cccc(N2C(=O)CN=C2Nc2nc(C)cc(C)n2)c1,inactive
16,COc1ccc(/C=N/OCC(=O)Nc2cc(C)on2)cc1OC,inactive
17,COC(=O)C1CCN(c2ccc([N+](=O)[O-])cc2)CC1,inactive
18,O=C(Nc1ccc(N2CCCCC2)cc1)c1cc([N+](=O)[O-])cc([N+](=O)[O-])c1,inactive
19,CC1(C)Cc2ccccc2C(/C(=N/O)C(N)=O)=N1,inactive
20,COc1ccc2cnn(CCOc3cc(C)ccc3C(C)C)c(=O)c2c1OC,inactive
21,Cc1nc(N(C)C)c2sc(=S)n(C)c2n1,inactive
22,Cc1cccc(NC(=O)CSc2nnc(CCC(=O)Nc3ccc(C)c(Cl)c3)n2C)c1,inactive
23,CCCCc1nccn1CCn1ccnc1CCCC,inactive

row,SMILES,outcome
1,CCc1ccc(C2C(C(C)=O)=C(C(=O)OC)Nc3nnnn32)cc1 (stereo unspecified),inactive
2,COc1ccc(S(=O)(=O)Nc2cc(SCC(=O)O)c(O)c3ccccc23)cc1,inactive
3,COC(=O)COc1ccc(S(=O)(=O)Nc2ccc(C(N)=O)cc2)cc1C,inactive
4,CCc1ccc(CCC(=O)Nc2ccc(S(N)(=O)=O)cc2)o1,inactive
5,Cc1onc(-c2ccccc2)c1CNC(=O)C1COc2ccccc2O1 (stereo unspecified),inactive
6,CCc1cccc(NC(=O)Cn2ncn3c(cc4ccccc43)c2=O)c1,inactive
7,O=S(=O)(c1ccc(OCc2nc3ccccc3s2)c(Cl)c1)N1CCOCC1,inactive
8,COc1ccc(C(=O)N2CC3(C)CC2CC(C)(C)C3)cc1 (stereo unspecified),inactive
9,Cc1ccc(OCCN2CCCCCC2)c(C)c1,inactive
10,CC1CCCCC1NC(=S)Nc1cccc(S(=O)(=O)N(C)C)c1 (stereo unspecified),inactive
11,Cc1cc(SCC(=O)N/N=C/c2ccc(O)c(O)c2O)c(C)cc1Br,inactive
12,CCN(CC)S(=O)(=O)c1cccc(NN=c2c(=O)c3ccccc3c2=O)c1,inactive
13,CCn1c(C)nc2cc(C(=O)NNC(=O)CCC3CCCCC3)ccc21,inactive
14,Cc1cccc(N/C=C/C(=C(C#N)C#N)N(C)C)c1,inactive
15,Cc1c(/C=N\NC(=O)c2csc3ccccc23)cnn1C,inactive
16,COc1cccc(/C=N/NC(=O)c2cnccn2)c1O,inactive
17,CN(C)S(=O)(=O)c1ccc(NC(=O)c2cc3ccccc3o2)cc1,inactive
18,CNC(=O)CN(C)S(=O)(=O)c1ccc(F)cc1,inactive
19,C=CCSc1nnc(NC(=O)CSc2nnc(C)s2)s1,inactive
20,COc1ccc(C(=O)n2nc(-c3ccccc3)nc2SC)cc1,inactive
21,CCOc1ccc(NC(=O)C2CCCN(S(=O)(=O)c3c(C)n[nH]c3C)C2)cc1 (stereo unspecified),inactive
22,CCCNC(=O)Cn1c2ccccc2c2nc(=O)cc(C)n21,inactive
23,CCOC(=O)c1c(C)[nH]c(C(=O)CSc2nnc(C3CC3)n2N)c1C,inactive

row,SMILES,outcome
1,CN(C)S(=O)(=O)N1CCN(c2ccc(Cl)cc2)CC1,inactive
2,CCCC(=O)NC(C)C(c1cccs1)N1CCN(C)CC1 (stereo unspecified),inactive
3,Cc1ccc(S(=O)(=O)N(C)c2ccccc2C(=O)N2CCCC2)cc1,inactive
4,COc1cc(C(=O)NNC(=S)NCc2ccco2)cc(OC)c1OC,inactive
5,O=C(NCCc1ccccc1)c1ccc2c(c1)N(Cc1ccccc1)C(=O)CS2=O (stereo unspecified),inactive
6,O=C(CCS(=O)(=O)c1cccs1)Nc1ccc(C(=O)NCc2ccccc2)cc1,inactive
7,CCS(=O)(=O)N1CCC(C(=O)NCc2ccccn2)CC1,inactive
8,COc1ccc(C(=O)NCc2cccnc2)cc1OC,inactive
9,O=C(NCc1ccco1)c1ccc2snnc2c1,inactive
10,CC(C)(C)c1ccc(S(=O)(=O)NCc2ccc(C(=O)NCc3ccccn3)cc2)cc1,inactive
11,O=C(Cc1ncn[nH]1)NCCc1ccccc1,inactive
12,COc1ccc(CCNC(=O)Cn2nnc(-c3cccc(OC)c3OC)n2)cc1OC,inactive
13,CC(c1nnc(SCn2nnc3ccccc3c2=O)n1-c1ccc(Cl)cc1)N(C)C (stereo unspecified),inactive
14,COc1cccc(-c2nc(CS(=O)(=O)CC(=O)NC3CC3)c(C)o2)c1,inactive
15,CCOc1ccc(N2CC(C(=O)NCC(=O)Nc3ccc(F)c(F)c3F)CC2=O)cc1 (stereo unspecified),inactive
16,NS(=O)(=O)c1ccc(NC(=O)c2ccccc2C(=O)N2CCCCC2)cc1,inactive
17,CCN(C(=O)CCc1nc(-c2ccccc2F)no1)c1cc(OC)ccc1OC,inactive
18,COc1ccccc1NC(=O)COC(=O)c1cc2c(s1)CCC2,inactive
19,CCOC(=O)c1cccc2c(=O)c(C(=O)c3ccc(Cl)cc3)c(C(=O)OC)[nH]c12,inactive
